Source: PubChem BioAssay (NCATS)
Results filed as inconclusive are left out. The source made the active and inactive calls. Unless noted, calls follow the shape of the dose curve; as a rule, active = well fitted curve in the direction sought with a large enough effect; inconclusive = small, poorly fitted or top-dose-only effect, or another doubt; inactive = no such curve, though single readings can be large; an effect the other way counts as inactive or inconclusive.

What was measured:
[1] = biological target: ATP-dependent 6-phosphofructokinase (Trypanosoma brucei brucei) (UniProt O15648); assay: qHTS Assay to Find Inhibitors of T. brucei phosphofructokinase: hit validation (AID 492961);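 also: luminescence reports ADP formed as PFK phosphorylates fructose-6-phosphate with ATP; series mostly up to about 51 µM; % is scaled to controls: 0 for no effect and ±100 for the full control effect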
Chain of ATP-dependent 6-phosphofructokinase (Trypanosoma brucei brucei) (O15648 whole entry, looked up): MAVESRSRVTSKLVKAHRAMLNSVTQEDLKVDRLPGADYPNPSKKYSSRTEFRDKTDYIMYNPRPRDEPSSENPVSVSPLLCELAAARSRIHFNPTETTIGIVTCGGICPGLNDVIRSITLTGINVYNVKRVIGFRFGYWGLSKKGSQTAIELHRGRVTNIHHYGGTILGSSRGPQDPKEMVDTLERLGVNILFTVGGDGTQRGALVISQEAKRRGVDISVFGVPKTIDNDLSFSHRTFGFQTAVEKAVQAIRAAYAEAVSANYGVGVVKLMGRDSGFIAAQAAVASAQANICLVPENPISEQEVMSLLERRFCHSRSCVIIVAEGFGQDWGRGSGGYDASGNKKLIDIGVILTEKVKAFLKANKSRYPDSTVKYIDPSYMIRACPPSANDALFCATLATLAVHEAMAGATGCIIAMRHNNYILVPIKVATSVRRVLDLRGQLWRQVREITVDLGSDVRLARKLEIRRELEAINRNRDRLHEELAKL
Procedure, shortened: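 Compounds titrated; %activity normalized to 0x and 1x enzyme controls, curve-fitted. Readout: ADP-Glo luminescence after 45 min room-temperature reaction of 1.25 nM PFK, 0.1 mM ATP, 0.5 mM F6P, pH 8.0.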

[2] = biological target: Methanococcus maripaludis chaperonin (MmCpn) (UniProt Q6LX38); assay: High-Throughput Screening for Modulators of Cytosolic Chaperonin Activity: MmCpn Primary Screen (AID 488978);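 also: 50 nM MmCpn enzyme hydrolysing 30 µM ATP at 37 °C; 0% is about no effect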
Procedure, shortened: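 Steps: chaperonin 50 nM final; add compound, 5 min RT; start with ATP, 30 uM final; hold 10 min at 37C; add ADP Transcreener HTRF reagent, 5 min; read ex 320, em 590 and 665 nm.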

[3] = biological target: D(1A) dopamine receptor (Homo sapiens) (UniProt P21728); assay: HTS Assay for Allosteric Agonists of the Human D1 Dopamine Receptor: Primary Screen for Agonists (AID 488981); also: 0% is about no effect
Procedure, shortened: (§1)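 Tetracycline-induced HEK293 Trex D1 cells with forced coupling to calcium, loaded with no-wash calcium dye; kinetic fluorescence read 180 s after compound addition for agonism, then a further 180 s after an EC20 dopamine challenge for potentiation.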

[4] = biological target: D(1A) dopamine receptor (Homo sapiens) (UniProt P21728); assay: HTS Assay for Allosteric Agonists of the Human D1 Dopamine Receptor: Primary Screen for Potentiators (AID 488982); also: 0% is about no effect
Procedure, shortened: as §1

[5] = Validation screen for small molecules that induce genotoxicity in human embryonic kidney (HEK293T) cells expressing luciferase-tagged ELG1 (AID 493106); also: 0% is about no effect
Procedure, shortened: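 Luminescence from an ELG1-luciferase fusion serves as the read-out, rising when genetic stress elevates ELG1 protein. HEK293T reporter cells (2,000 per well) received 23 nL compound, incubated 16 hr at 37 °C, then ONE-Glo for 30 min at room temperature.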

[6] = qHTS for Inhibitors of Cell Surface uPA Generation: Validation Assay (AID 493164); also: 0% is about no effect
Procedure, shortened: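 RAW 264.7 cells (4000/well) were plated overnight, then exposed for 18 h at 37 C, 5% CO2 to compounds in a 7-point 1:5 titration (2.45 nM–38.3 uM final). Intracellular ATP was read by ATP-Lite luminescence.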

[7] = biological target: Peptidyl-prolyl cis-trans isomerase NIMA-interacting 1 (Homo sapiens) (UniProt Q13526); assay: qHTS Validation Assay to Find Inhibitors of Pin1 (AID 504536; active = well fitted inhibition curve with a large enough effect in the polarisation, with a control signal flat, not every such curve was filed as active; the % refers to the polarisation;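 also: 0% = full Pin1 enzyme wells and -100% = no-enzyme wells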)
Chain of Peptidyl-prolyl cis-trans isomerase NIMA-interacting 1 (Homo sapiens) (Q13526 whole entry, looked up): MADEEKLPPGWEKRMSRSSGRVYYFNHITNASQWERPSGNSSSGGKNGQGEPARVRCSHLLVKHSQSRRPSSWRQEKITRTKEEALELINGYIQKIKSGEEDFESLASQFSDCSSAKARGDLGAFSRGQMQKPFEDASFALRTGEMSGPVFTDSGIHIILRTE
Procedure, shortened: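 Fluorescence polarization competition: compounds (titration) displace HiFluor-488-labeled Pin1-1b peptide from Pin1 (0.3 uM final) in pH 7.5 HEPES buffer with DTT, 10 min at room temperature; %Activity normalized to no-enzyme wells, curves fitted.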

[8] = biological target: Ubiquitin carboxyl-terminal hydrolase 1 (Homo sapiens) (UniProt O94782); assay: Inhibitors of USP1/UAF1: Pilot qHTS (AID 504865);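 also: rhodamine fluorescence freed from ubiquitin-rhodamine substrate followed over time; top concentration of the series differs between compounds; % is scaled to controls: 0 for no effect and ±100 for the full control effect; nearly all actives have a fitted effect of over 35% in size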
Chain of Ubiquitin carboxyl-terminal hydrolase 1 (Homo sapiens) (O94782 whole entry, looked up): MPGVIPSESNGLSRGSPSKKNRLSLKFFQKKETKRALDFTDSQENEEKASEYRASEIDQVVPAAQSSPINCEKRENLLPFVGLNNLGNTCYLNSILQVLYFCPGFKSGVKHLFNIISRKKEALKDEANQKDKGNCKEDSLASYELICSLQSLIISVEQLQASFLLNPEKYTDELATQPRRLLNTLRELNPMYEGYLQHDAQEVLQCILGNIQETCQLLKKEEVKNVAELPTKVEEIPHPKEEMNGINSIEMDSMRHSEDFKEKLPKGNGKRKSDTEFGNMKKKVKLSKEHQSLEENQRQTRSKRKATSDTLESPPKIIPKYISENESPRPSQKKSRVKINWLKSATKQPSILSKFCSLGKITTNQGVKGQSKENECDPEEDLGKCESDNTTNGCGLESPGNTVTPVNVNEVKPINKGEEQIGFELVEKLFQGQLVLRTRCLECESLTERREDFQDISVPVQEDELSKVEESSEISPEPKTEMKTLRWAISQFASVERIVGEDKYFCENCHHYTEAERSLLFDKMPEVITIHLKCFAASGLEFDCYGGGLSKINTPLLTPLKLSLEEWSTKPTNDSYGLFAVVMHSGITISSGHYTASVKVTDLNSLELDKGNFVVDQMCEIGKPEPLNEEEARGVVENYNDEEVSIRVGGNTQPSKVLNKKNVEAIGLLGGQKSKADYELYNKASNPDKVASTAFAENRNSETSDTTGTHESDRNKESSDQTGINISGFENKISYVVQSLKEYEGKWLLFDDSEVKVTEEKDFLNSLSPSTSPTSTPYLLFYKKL
Procedure, shortened: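 In 50mM HEPES pH 7.8 containing 0.5mM EDTA, 1mM TCEP, 0.1 mg/ml BSA and 0.01% Tween-20, 1nM USP1/UAF1 is exposed to compound for 15 min, then Ub-Rho (150nM final) is added and fluorescence is read over time.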

[9] = qHTS for Inhibitors of ATXN expression: Validation (AID 588378); also: nearly all actives have a fitted effect of over 75% in size; also: potency is read from the fitted curve at half-maximal effect
Procedure, shortened: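 Compounds were pinned onto attached HEK293 cells carrying an ATXN2-firefly luciferase construct and incubated 24 hrs at 37 degrees C. Each well then received a fluorescent viability reagent followed by luciferase substrate for end-point luminescence.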

[10] = biological target: Transient receptor potential cation channel subfamily V member 1 (Homo sapiens) (UniProt Q8NER1); assay: HTS Assay for Compounds that Act as Enhancers of the Vanilloid Receptor 1 (AID 488979); also: 0% is about no effect
Chain of Transient receptor potential cation channel subfamily V member 1 (Homo sapiens) (Q8NER1 whole entry, looked up): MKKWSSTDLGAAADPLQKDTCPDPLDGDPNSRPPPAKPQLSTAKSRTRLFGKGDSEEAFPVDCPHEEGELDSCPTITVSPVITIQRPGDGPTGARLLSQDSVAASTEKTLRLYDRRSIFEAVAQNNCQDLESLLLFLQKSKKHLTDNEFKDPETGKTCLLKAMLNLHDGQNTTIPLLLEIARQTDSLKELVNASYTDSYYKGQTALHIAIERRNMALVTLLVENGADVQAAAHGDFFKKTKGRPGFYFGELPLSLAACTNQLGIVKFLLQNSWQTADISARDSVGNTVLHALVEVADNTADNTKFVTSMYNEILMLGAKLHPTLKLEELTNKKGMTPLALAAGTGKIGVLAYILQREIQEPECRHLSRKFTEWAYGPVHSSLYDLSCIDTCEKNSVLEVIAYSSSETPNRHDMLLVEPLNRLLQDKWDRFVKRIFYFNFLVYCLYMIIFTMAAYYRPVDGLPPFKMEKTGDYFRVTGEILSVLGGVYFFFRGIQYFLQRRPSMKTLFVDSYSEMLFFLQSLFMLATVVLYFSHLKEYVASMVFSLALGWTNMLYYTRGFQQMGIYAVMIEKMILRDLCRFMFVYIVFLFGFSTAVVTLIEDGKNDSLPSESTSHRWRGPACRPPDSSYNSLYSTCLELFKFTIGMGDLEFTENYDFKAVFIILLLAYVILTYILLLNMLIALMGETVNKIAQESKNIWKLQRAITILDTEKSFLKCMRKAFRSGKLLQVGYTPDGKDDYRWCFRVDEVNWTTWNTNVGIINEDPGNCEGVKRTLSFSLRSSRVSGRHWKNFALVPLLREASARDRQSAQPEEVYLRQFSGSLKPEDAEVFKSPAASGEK
Procedure, shortened: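 TRPV1 cells loaded with Fluo-8 calcium dye; compound added and Ca2+ signal (ex 480/em 520 nm) followed 3 min, then capsaicin at EC20 added and read 2 more min to detect enhancement.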

[11] = biological target: Thyrotropin receptor (Homo sapiens) (UniProt P16473); assay: qHTS Assay for Antagonists of the Thyroid Stimulating Hormone Receptor (AID 488980); also: series mostly up to about 58 µM; 0% is about no effect
Procedure, shortened: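 Readout is cAMP by HTRF competition between cellular cAMP and cAMP-d2 for a cryptate-labelled antibody. Antagonism was assessed in TSHR-transfected HEK293 cells stimulated with 4 nM TSH (EC80, final) in the presence of RO 20-1724.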

[12] = biological target: ATPase family AAA domain-containing protein 5 (Homo sapiens) (UniProt Q96QE3); assay: Validation screen for small molecules that inhibit ELG1-dependent DNA repair in human embryonic kidney (HEK293T) cells expressing luciferase-tagged ELG1 (AID 493107); also: nearly all actives have a fitted effect of over 70% in size; also: potency is read from the fitted curve at half-maximal effect
Chain of ATPase family AAA domain-containing protein 5 (Homo sapiens) (Q96QE3 whole entry, looked up, the tested form may be a part): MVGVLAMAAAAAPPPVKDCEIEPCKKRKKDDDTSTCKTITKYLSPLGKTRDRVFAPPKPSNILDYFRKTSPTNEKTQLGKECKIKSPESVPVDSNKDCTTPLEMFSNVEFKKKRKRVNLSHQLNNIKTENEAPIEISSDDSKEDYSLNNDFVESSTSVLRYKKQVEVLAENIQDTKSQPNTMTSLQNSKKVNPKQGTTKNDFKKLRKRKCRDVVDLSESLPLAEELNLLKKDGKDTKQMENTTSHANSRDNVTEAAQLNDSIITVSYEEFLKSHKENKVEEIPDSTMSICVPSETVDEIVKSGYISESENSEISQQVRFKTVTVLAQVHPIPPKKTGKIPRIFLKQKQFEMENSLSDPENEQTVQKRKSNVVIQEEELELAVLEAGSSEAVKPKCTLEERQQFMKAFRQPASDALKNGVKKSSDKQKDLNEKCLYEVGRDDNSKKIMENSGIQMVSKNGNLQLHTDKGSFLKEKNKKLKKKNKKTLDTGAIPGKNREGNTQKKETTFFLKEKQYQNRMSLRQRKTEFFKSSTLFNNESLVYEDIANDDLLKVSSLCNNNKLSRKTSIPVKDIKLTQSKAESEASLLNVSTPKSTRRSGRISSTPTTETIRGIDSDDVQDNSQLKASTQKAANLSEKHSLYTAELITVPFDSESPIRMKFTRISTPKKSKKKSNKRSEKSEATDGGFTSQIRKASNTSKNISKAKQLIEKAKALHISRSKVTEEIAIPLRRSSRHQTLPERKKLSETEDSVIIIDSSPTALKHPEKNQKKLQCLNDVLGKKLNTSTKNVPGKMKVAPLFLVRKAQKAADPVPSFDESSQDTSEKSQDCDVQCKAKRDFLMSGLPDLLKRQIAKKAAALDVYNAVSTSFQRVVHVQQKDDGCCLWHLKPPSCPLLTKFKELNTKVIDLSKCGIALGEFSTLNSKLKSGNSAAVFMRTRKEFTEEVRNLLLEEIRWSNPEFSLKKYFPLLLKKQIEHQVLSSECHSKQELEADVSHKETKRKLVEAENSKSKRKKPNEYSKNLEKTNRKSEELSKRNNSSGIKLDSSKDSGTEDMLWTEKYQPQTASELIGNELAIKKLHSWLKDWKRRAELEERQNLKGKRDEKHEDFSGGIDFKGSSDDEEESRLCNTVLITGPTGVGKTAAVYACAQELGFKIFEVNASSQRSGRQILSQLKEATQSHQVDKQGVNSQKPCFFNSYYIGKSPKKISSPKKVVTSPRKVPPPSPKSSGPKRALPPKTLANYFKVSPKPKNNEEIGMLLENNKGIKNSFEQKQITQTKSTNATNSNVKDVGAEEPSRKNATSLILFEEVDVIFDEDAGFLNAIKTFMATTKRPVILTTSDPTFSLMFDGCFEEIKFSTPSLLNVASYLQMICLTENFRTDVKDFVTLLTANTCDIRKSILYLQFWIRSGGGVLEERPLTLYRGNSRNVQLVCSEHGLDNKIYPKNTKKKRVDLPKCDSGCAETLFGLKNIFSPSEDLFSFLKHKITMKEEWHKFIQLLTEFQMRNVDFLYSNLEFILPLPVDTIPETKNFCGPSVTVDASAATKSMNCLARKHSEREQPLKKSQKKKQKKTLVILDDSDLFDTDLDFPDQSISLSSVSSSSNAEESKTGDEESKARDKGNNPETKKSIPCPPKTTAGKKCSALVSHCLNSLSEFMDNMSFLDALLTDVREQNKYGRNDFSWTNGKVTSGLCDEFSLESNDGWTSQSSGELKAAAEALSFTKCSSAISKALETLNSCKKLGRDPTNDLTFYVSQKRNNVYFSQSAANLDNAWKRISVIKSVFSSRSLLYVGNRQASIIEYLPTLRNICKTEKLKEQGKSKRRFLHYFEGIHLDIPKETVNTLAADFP
Procedure, shortened: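 Luminescence from ONE-Glo, developed 30 min at room temperature, served as read-out of ELG1-luciferase levels. Beforehand, reporter HEK293T cells received 5-fluorouridine plus test compound for 16 hr at 37 °C.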

[13] = biological target: Thyrotropin-releasing hormone receptor (Homo sapiens) (UniProt P34981); assay: qHTS for Small Molecule Agonists and Allosteric Enhancers of Human TRH Receptor: Validation Screen for Agonists (AID 493127;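 active = calcium activation more than 3 SD above the typical response in the agonist read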;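 also: intracellular calcium rise by fluo-8 fluorescence before TRH EC20 addition; 0% is about no effect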); conditions: TRH receptor agonist cell assay; at 2 µM; stronger effect = higher value
Chain of Thyrotropin-releasing hormone receptor (Homo sapiens) (P34981 whole entry, looked up): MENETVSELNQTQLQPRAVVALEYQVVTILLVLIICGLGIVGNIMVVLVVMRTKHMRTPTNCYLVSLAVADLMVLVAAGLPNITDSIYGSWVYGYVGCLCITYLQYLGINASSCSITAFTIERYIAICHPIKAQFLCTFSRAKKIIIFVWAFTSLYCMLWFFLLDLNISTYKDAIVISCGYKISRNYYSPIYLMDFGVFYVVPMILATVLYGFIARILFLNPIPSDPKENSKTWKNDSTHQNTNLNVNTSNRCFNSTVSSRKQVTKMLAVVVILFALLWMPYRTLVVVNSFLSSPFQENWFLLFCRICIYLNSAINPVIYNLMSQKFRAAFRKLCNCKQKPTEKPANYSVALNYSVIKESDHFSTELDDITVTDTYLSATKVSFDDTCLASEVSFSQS
Procedure, shortened: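 Cells 2000/well, 10% FCS, 18 h 33.5C/5% CO2 → fluo-8 Ca dye, RT 30 min–1.5 h → FDSS baseline 10 × 1 s → compound added → 230 cycles (1 s/cycle) agonist mode. TRH controls.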

[14] = biological target: Galactokinase (Homo sapiens) (UniProt P51570); assay: qHTS Validation Assay for Inhibitors of Human Galactokinase (GALK) (AID 493189); also: 0% is about no effect
Chain of Galactokinase (Homo sapiens) (P51570 whole entry, looked up): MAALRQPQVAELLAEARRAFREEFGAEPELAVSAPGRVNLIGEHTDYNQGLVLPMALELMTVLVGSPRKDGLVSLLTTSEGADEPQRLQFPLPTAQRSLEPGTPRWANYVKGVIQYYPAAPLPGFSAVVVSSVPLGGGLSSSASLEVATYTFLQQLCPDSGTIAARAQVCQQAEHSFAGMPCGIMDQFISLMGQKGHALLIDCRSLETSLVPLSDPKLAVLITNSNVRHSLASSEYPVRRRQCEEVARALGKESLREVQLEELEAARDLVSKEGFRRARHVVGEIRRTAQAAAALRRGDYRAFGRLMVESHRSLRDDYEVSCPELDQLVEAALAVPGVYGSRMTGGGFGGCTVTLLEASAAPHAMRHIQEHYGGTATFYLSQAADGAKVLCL
Procedure, shortened: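 5 nM GALK / 100 uM galactose / 35 uM ATP, 20 mM HEPES pH8.0, 5 mM MgCl2, 60 mM NaCl, 1 mM DTT, 0.01% BSA (final). RT 1 h; Kinase-Glo Plus luminescence.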

[15] = Validation screen for small molecules that induce DNA re-replication in SW480 colon adenocarcinoma cells (AID 504364); also: 0% is about no effect
Procedure, shortened: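 250 cells/well; compound pinned in; 48 hr, 37 C, 5% CO2; Hoechst added, 40 min; nuclear fluorescence imaged, 405 ex / 500-530 em; re-replication scored as increase in high-intensity nuclei.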

[16] = Nrf2 qHTS screen for inhibitors: Validation (AID 493153; active = well fitted inhibition curve with a large enough effect in the main read-out, with a control signal flat, not every such curve was filed as active); conditions: viability change: measured here: cytotoxicity max response
Procedure, shortened: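 Luminescence from an ARE-firefly luciferase reporter in A549 cells gives Nrf2 inhibition; an earlier CellTiter-Fluor fluorescent read flags cytotoxicity. Cells in 5% FBS OPTI-MEM received compound dilution series for 18-24 h at 37°C.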

Cc1cccc(C)c1NC(=O)CN1CCN(CCCC(c2ccc(F)cc2)c2ccc(F)cc2)CC1
inactive: outcome [1]

COc1cc2c(cc1O)CC[C@@H]1[C@@H]2CC[C@]2(C)[C@@H](O)CC[C@@H]12
inactive: outcome [2] | Potency [3] | outcome [4] | outcome [5] | outcome [6] | outcome [7] | Potency [8] | Potency [9]

COc1cc(NS(C)(=O)=O)ccc1Nc1c2ccccc2nc2ccccc12
active: Potency [12] 14.6 µM | Potency [9] 0.355 µM
inactive: outcome [2] | outcome [10] | outcome [11] | Potency [3] | outcome [4] | outcome [1] | activation [13] -3.12% | outcome [6] | outcome [14] | outcome [15] | outcome [7]

CC[C@H](C)C(=O)O[C@H]1CCC=C2C=C[C@H](C)[C@H](CC[C@@H]3C[C@@H](O)CC(=O)O3)[C@H]21
inactive: outcome [2] | Potency [3] | Potency [12] | outcome [16] | outcome [6] | outcome [7] | Potency [8] | Potency [9]
-16.9%: viability change [16]

N[C@H](CO)C(=O)O
inactive: outcome [2] | outcome [10] | outcome [11] | Potency [3] | outcome [4] | outcome [5] | Potency [12] | activation [13] 0.688% | outcome [16] | outcome [6] | outcome [14] | outcome [15] | outcome [7] | Potency [8] | Potency [9]
0.276%: viability change [16]

CNCCC(Oc1ccccc1C)c1ccccc1 (stereo not given)
3.06%: viability change [16]
inactive: outcome [2] | outcome [11] | Potency [3] | outcome [4] | outcome [1] | outcome [5] | Potency [12] | outcome [16] | outcome [6] | outcome [14] | outcome [15] | outcome [7] | Potency [8]

CC1(C)CCC(NC(=O)[C@@H](N)CCC(=O)O)CC1
2.98%: viability change [16]
inactive: outcome [2] | outcome [10] | outcome [11] | Potency [3] | outcome [4] | outcome [1] | outcome [5] | Potency [12] | activation [13] 0.125% | outcome [16] | outcome [6] | outcome [14] | outcome [15] | outcome [7] | Potency [8] | Potency [9]

CC(C)COC(=O)OCN1C(=O)CN(CCN2CC(=O)N(COC(=O)OCC(C)C)C(=O)C2)CC1=O
inactive: outcome [2] | outcome [10] | outcome [11] | Potency [3] | outcome [4] | outcome [1] | outcome [5] | Potency [12] | activation [13] 0.75% | outcome [16] | outcome [6] | outcome [14] | outcome [7] | Potency [8] | Potency [9]
-6.78%: viability change [16]

CC(=O)O[C@H]1C[C@@H]2CC[C@@H]3[C@H](CC[C@@]4(C)[C@H]3C[C@H]([N+]3(C)CCCCC3)[C@@H]4OC(C)=O)[C@@]2(C)C[C@@H]1[N+]1(C)CCCCC1
inactive: outcome [2] | Potency [3] | outcome [4] | outcome [5] | Potency [12] | outcome [16] | outcome [6] | outcome [7] | Potency [9]
-0.593%: viability change [16]

COc1cc(-c2ccc(=O)[nH]n2)ccc1OC(F)F
inactive: outcome [10] | outcome [11] | outcome [1] | activation [13] -0.438% | outcome [14] | outcome [15] | Potency [8]

C[N+]1(CCCCC[N+]2(C)CCCC2)CCCC1
inactive: outcome [2] | outcome [10] | outcome [11] | Potency [3] | outcome [4] | outcome [1] | outcome [5] | Potency [12] | activation [13] 0.75% | outcome [16] | outcome [6] | outcome [14] | outcome [15] | outcome [7] | Potency [8] | Potency [9]
1.12%: viability change [16]

O=S1(=O)c2cccc3cccc(c23)N1CCCN1CCN(c2ccc(F)cc2)CC1
inactive: outcome [1]

N[C@@H](Cc1cnc[nH]1)C(=O)O
0.846%: viability change [16]
inactive: outcome [2] | outcome [10] | outcome [11] | Potency [3] | outcome [4] | outcome [1] | outcome [5] | activation [13] 0.0625% | outcome [16] | outcome [6] | outcome [14] | outcome [15] | outcome [7] | Potency [8] | Potency [9]

Cc1c(N(C)CS(=O)(=O)O)c(=O)n(-c2ccccc2)n1C
inactive: outcome [1]

CN1C2CCC1CC(OC(=O)c1c[nH]c3ccccc13)C2 (stereo not given)
-7.62%: viability change [16]
inactive: outcome [2] | outcome [10] | outcome [11] | Potency [3] | outcome [4] | outcome [5] | Potency [12] | activation [13] 0.812% | outcome [16] | outcome [6] | outcome [14] | outcome [15] | outcome [7] | Potency [8]

CC(CCc1ccccc1)NCC(O)c1ccc(O)c(C(N)=O)c1 (stereo not given)
inactive: outcome [2] | outcome [10] | Potency [3] | outcome [4] | outcome [5] | activation [13] 0.875% | outcome [16] | outcome [6] | outcome [14] | outcome [15] | outcome [7] | Potency [8]
-13.8%: viability change [16]

CCCn1c(=O)[nH]c(=O)c2[nH]cnc21
7.08%: viability change [16]
inactive: outcome [2] | outcome [10] | outcome [11] | Potency [3] | outcome [4] | outcome [5] | Potency [12] | outcome [16] | outcome [6] | outcome [14] | outcome [15] | outcome [7] | Potency [8] | Potency [9]

CN=C(NC#N)Nc1ccc(C2=NNC(=O)CC2C)cc1 (stereo not given)
inactive: outcome [10] | outcome [11] | outcome [14] | outcome [15] | Potency [8]

CCCCCCC[N+](CC)(CC)CCCCc1ccc(Cl)cc1
inactive: outcome [1]
